Assay results: PubChem BioAssay AID463173 (ICCB-Longwood Screening Facility, Harvard Medical School, 2010)
Hit rate of the full screen: of about 52,000 compounds, about 4,300 (8.3%) were called active. What follows is part of a selection rich in actives, with near analogues and random picks from the rest. A number with no mark means an inactive call. Cut-off read from the data, not from the text of the source: active = survival mostly below about 52% (no sharp cut-off); inactive = mostly above about 56%.

What follows are compounds tested on DeltatarO mutant (assay: S. aureus survival, RN4220 and DeltatarO strains – OD600, teichoic acid synthesis inhibitors, primary screen (AID 463173)). Settings: S. aureus RN4220 wild type/DeltatarO growth, OD600, 18 h, active compounds read low, screened at 18.75 µg/mL (by protocol).
With `O=C(NCCc1ccccc1)c1ccc2c(c1)N(Cc1ccc(Cl)cc1)C(=O)CS2` the survival was 144%.
With `COc1ccc(-c2noc(N(c3nc(-c4ccc(OC)c(OC)c4)no3)c3ccccc3OC)n2)cc1OC` the survival was 115%.
Compound `COc1ccc(C(=O)Nc2ccccc2C(=O)NC(C(=O)O)C(C)C)cc1` (configuration not stated) has a survival of 84%.
Work on `Cc1cc(NC(=O)c2cccnc2)cc(-c2nc3cc(Cl)ccc3o2)c1O` yielded a survival of 140%.
For `O=C(CSc1nnc(NC(=O)NC2CCCCC2)s1)Nc1ccccc1F`, the survival was 79%.
`CCn1c(=O)c2cc(C(=O)NCCCOC)sc2c2ccccc21` gave a survival of 103%.
In the case of `COc1ccc(N2CCN(C(=O)c3cc4c(=O)oc5ccc(C)cc5c4s3)CC2)cc1`, the survival is reported as 111%.
With `COC(=O)c1cc(OC)c(OC)cc1NC(=O)c1ccc2c(c1)CCN2S(=O)(=O)c1ccccc1` the survival was 66%.
In the case of `CC(C)NC(=O)C1CCN(c2nc3ccccc3nc2C(F)(F)F)CC1`, the survival is reported as 101%.
`O=C(CSc1nc2c(oc3ccccc32)c(=O)n1-c1ccccc1)Nc1ccccc1F` gave a survival of 66%.
For `Cc1ccc(S(=O)(=O)c2nnn3c2nc(NC2CCCCC2)c2sccc23)cc1`, the survival was 109%.
Work on `COc1ccccc1C(=O)Nc1cc2c(cc1N1CCOCC1)n(C)c(=O)n2C` yielded a survival of 136%.
For `CCCC(=O)Nc1nc2c(s1)CC(C(C)(C)C)CC2` (configuration not stated), the survival was 14% (active).
With `CCOC(=O)c1ccccc1NC(=O)c1sc2ncn(CC)c(=O)c2c1C` the survival was 68%.
With `O=C(Cn1ncc2c(=O)oc3ccccc3c21)NCc1ccc(Cl)cc1` the survival was 86%.
`Cc1nc2ccc(S(=O)(=O)N(C)CC(=O)Nc3ccc(C(C)C)cc3)cc2s1` was tested, and the survival was 113%.
`O=C(NCc1ccc(Cl)cc1)c1cc2ccccc2o1` was tested, and the survival was 61% (active).
In the case of `CCN(CC)c1ccc(NC(=O)C2CCN(S(=O)(=O)c3ccc4c(c3)oc(=O)n4C)CC2)c(C)c1`, the survival is reported as 90%.
For `COC(=O)c1cc(NC(=O)CCc2c(C)nc3c4c(C)cc(C)nc4nn3c2C)cc(C(=O)OC)c1`, the survival was 56% (active).
`CCNc1nc(Oc2ccc(=O)n(-c3ccccc3)n2)nc(N(C)C)n1` was tested, and the survival was 84%.
Work on `COc1ccc(C2=NN(C(=O)CCC(=O)O)C(c3ccccc3F)C2)cc1OC` (configuration not stated) yielded a survival of 89%.
For `Cc1ccc(CSc2nc3ccncc3n2Cc2nc(-c3ccc(Cl)cc3)oc2C)cc1`, the survival was 63%.
In the case of `Cc1ccc(Cn2nnc3sc4c(c3c2=O)CCC(C)C4)cc1` (configuration not stated), the survival is reported as 54% (active).
`Cc1cc(C)c(Cn2c(C(O)c3ccccc3)nc3ccccc32)c(C)c1` (configuration not stated) was tested, and the survival was 31% (active).
In the case of `COc1ccc(NC(=O)c2oc3c(c2C)-c2nn(Cc4ccccc4Cl)cc2CC3)cc1OC`, the survival is reported as 53% (active).
With `CC(=O)N1CCCc2cc(S(=O)(=O)N3CCC(C(=O)N(Cc4ccccc4)C(C)C)CC3)ccc21` the survival was 76%.
In the case of `Cc1ccc2nc(-c3cc(NC(=O)COc4ccc(C)c(C)c4)ccc3Cl)oc2c1`, the survival is reported as 30% (active).
For `CCCCCc1c(O)c2ccccc2[nH]c1=O`, the survival was 103%.
Compound `O=C1CCC(=O)N1CNc1ccccc1` has a survival of 85%.
With `CCOc1ccc2nc(NC(=O)c3nc(SC(C)C)ncc3Cl)sc2c1` the survival was 41% (active).
With `Cc1nc(N2CCOCC2)c2c(C(=O)NCCc3ccccc3)c(C)oc2n1` the survival was 0% (active).
Compound `Cc1cccc(NC2=CC(c3cccc(Br)c3)N(c3cccc(C)c3)C2=O)c1` (configuration not stated) has a survival of 137%.
In the case of `COc1ccc(OC)c(NC(=O)c2nc(SCc3ccccc3F)ncc2Cl)c1`, the survival is reported as 70%.
`CC1CCN(S(=O)(=O)c2ccc3c(c2)oc(=O)n3CC(=O)N2CCCCC2)CC1` gave a survival of 66%.
For `CC1C(=O)CCNC1c1ccccc1` (configuration not stated), the survival was 65%.
Compound `CCN(CC)S(=O)(=O)c1ccc2c(c1)N(CC(=O)N1CCN(c3ccc(F)cc3)CC1)C(=O)CO2` has a survival of 94%.
`Cc1ccc(Cn2cccc2C2=NC(C)(C)CO2)cc1` was tested, and the survival was 45% (active).
`COc1ccc(CNC(=O)CCCn2ccc3cc(S(=O)(=O)N4CCCC4)ccc32)cc1` was tested, and the survival was 101%.
`CC(=O)Nc1ccc(I)cc1C(=O)O` gave a survival of 95%.
In the case of `Cc1ccc2c(CNCCc3ccc(Cl)cc3)c(C(=O)O)n(Cc3ccc(F)cc3)c2c1`, the survival is reported as 8% (active).
For `CCOc1ccccc1NC(=O)CSc1nc2ccccc2nc1N1CCOCC1`, the survival was 4% (active).
With `Cc1ccc(-n2ncc3c(=O)n(Cc4cccc(C(F)(F)F)c4)cnc32)cc1C` the survival was 93%.
`Cc1cccn2cc(-c3cccc(NS(=O)(=O)c4ccc(Cl)c(Cl)c4)c3)nc12` was tested, and the survival was 101%.
Work on `COC(=O)c1cc2sccc2n1Cc1ccc(F)cc1` yielded a survival of 124%.
`COc1ccc(C(=O)N(Cc2ccco2)Cc2ccccc2F)cc1Cl` gave a survival of 98%.
`CCOc1cccc2sc(N(Cc3cccnc3)C(=O)c3ccco3)nc12` gave a survival of 77%.
`CN1CCN(C(c2cccc(Br)c2)c2sc3nc(-c4ccco4)nn3c2O)CC1` (configuration not stated) showed a survival of 70%.
Work on `CCn1c(=O)cc(OCC(=O)Nc2cc(OC)c(OC)c(OC)c2)c2ccccc21` yielded a survival of 47%.
`COc1ccc(NC(=O)C(C)N2Cc3ccccc3C2=O)cc1OC` (configuration not stated) showed a survival of 101%.
`CCc1cccc(C)c1NC(=O)CSc1nc(C)cc(C)c1C(=O)Nc1ccccc1` gave a survival of 44%.
With `CCN(CC)CCCNC(=O)Cc1ccc(NC(=O)N2CCCCc3ccccc32)cc1` the survival was 79%.
For `Cc1ccc(-n2c(=O)c3sccc3n(Cc3cc(=O)n4ccccc4n3)c2=O)cc1`, the survival was 63% (active).
`CCOC(=O)c1c(NC(=O)COc2cccc(C)c2C)sc2c1CCC(CC)C2` (configuration not stated) showed a survival of 59%.
With `O=C(NCc1cccs1)c1ccc(CSc2nc3ccncc3n2Cc2ccccc2)cc1` the survival was 110%.
Compound `COc1ccccc1CNC(=O)CCC1N=C2c3ccccc3N=C(SCC(=O)NCCc3ccc(OC)c(OC)c3)N2C1=O` (configuration not stated) has a survival of 92%.
Compound `CC(=O)N1c2ccc(S(=O)(=O)NCCC(=O)Nc3ccc(Br)c(C)c3)cc2CC1C` (configuration not stated) has a survival of 90%.
Compound `CCOC(=O)c1csc2c1CCC/C2=N/OC(C)=O` has a survival of 86%.
`CCc1ccccc1NC(=O)c1ccc2c(c1)N(Cc1cccc(Cl)c1)C(=O)c1ccccc1S2(=O)=O` was tested, and the survival was 81%.
`CCOc1ccc(NC(=O)Cn2cc(S(=O)(=O)N3CCN(c4ccccc4F)CC3)c3ccccc3c2=O)cc1` was tested, and the survival was 89%.
`Cc1cccn2c(=O)c(C(=O)NCCc3ccc(S(N)(=O)=O)cc3)c(O)nc12` showed a survival of 51%.
Compound `CS(=O)(=O)c1ccc(-c2nnc(NC(=O)c3ccc4c(c3)OCCO4)o2)cc1` has a survival of 60%.
`COc1cc(NC(=O)C(Cc2ccccc2)NS(=O)(=O)c2cccc3nsnc23)cc(OC)c1` (configuration not stated) showed a survival of 72%.
For `CCc1ccc(NC(=O)c2ccc(CN3CC(=O)N4CCCCC4C3=O)cc2)cc1` (configuration not stated), the survival was 66%.
`COc1cc(OC)c(OC)cc1CN1CCc2nc(N3CCN(c4ccccc4F)CC3)ncc2C1` gave a survival of 72%.
`CN1CCN(C(c2ccc(F)cc2)c2sc3nc(-c4ccco4)nn3c2O)CC1` (configuration not stated) was tested, and the survival was 79%.
With `COc1cc(NC(=O)C2CCN(c3nnc(C)c4c(C)n(-c5ccccc5)nc34)CC2)cc(OC)c1` the survival was 87%.
With `CCN(CC)CC(=O)Nc1ccc(-c2ccc(NC(=O)CN(CC)CC)cc2)cc1` the survival was 113%.
`Cc1ccn2c(Nc3ccccc3C)c(-c3cccnc3)nc2c1` was tested, and the survival was 81%.
`Cc1c(C(=O)Nc2ccncc2)oc2ccccc12` was tested, and the survival was 98%.
Compound `CSc1ccc(CNC(=O)Cn2c(-c3cccs3)cc3cc(F)ccc32)cc1` has a survival of 101%.
With `C/C(=N\NC(=O)c1cc2ccccc2cc1O)c1ccc(N)cc1` the survival was 70%.
For `CCOC(=O)c1ccc(NC(=O)Nc2cc3c(cc2N2CCCCC2)n(CC)c(=O)n3CC)cc1`, the survival was 57% (active).
Compound `Cc1ccc(-n2nc(C)c3c(C(=O)Nc4ccc(C)cc4Cl)cc(C)nc32)cc1` has a survival of 63%.
For `Cc1ccc(C)c(N2CCN(C(=O)c3ccc4c(c3)c(C)c(C)n4C)CC2)c1`, the survival was 73%.
`COc1ccc(CCNC(=O)CSc2cn(CCNC(=O)c3c(F)cccc3F)c3ccccc23)cc1OC` showed a survival of 79%.
`CCS(=O)(=O)c1nc(S(=O)(=O)c2ccc(C)cc2)c(NC)s1` was tested, and the survival was 102%.
With `O=C(Nc1cc2c(cc1C(=O)c1cccc(Br)c1)OCCO2)c1ccccc1F` the survival was 28% (active).
`CCc1ccc(C(c2ccccc2)c2c(C)[nH]c3ccccc23)s1` (configuration not stated) was tested, and the survival was 25% (active).
In the case of `COc1ccc(NCc2cccn2-c2nnc(N3CCCCCC3)s2)cc1`, the survival is reported as 71%.
`CCC(Oc1ccccc1)C(=O)Nc1ccc(OCc2cc(=O)n3ccc(C)cc3n2)cc1` (configuration not stated) gave a survival of 91%.
In the case of `Cc1cc(C)cc(OCC(=O)Nc2c(C(=O)c3ccccc3)oc3ccccc23)c1`, the survival is reported as 92%.
`CCc1ccc(CN(Cc2ccco2)c2cnc(S(C)(=O)=O)nc2C(=O)Nc2ccccc2Cl)cc1` was tested, and the survival was 101%.
In the case of `COC(=O)c1cc2sccc2n1Cc1nc(-c2cccc(Br)c2)oc1C`, the survival is reported as 70%.
`N#Cc1cc2c(ccc3ccccc32)oc1=O` was tested, and the survival was 71%.
In the case of `C=CCSc1nnc(-c2ccccc2)n1-c1ccccc1`, the survival is reported as 103%.
For `COc1ccccc1-c1nc(SCC(=O)NCc2ccc(C)cc2)c2c(=O)n(C)c(=O)n(C)c2n1`, the survival was 69%.
Compound `CC(C)c1ccc(C2c3c(-c4ccccc4O)n[nH]c3C(=O)N2Cc2ccncc2)cc1` (configuration not stated) has a survival of 88%.
